Only some compounds are listed: those with a hit (about 3.6% of all), similar ones and a draw of the others.
Autofluor counter: flagged as autofluorescent in microsphere protease counterscreen; 3.1% of 360,000 active; compound autofluorescence counterscreen, microsphere flow cytometry; stronger effect = higher value; fluorescence intensity (test concentration not listed); in the data active = fluorescence intensity above about 16000; inconclusive = no clear call, values can overlap the other calls
BoNT F protease: inhibitors of Botulinum neurotoxin F light chain protease; inhibition, % at 10 µM; 0.22% of 360,000 active; Multiplex microsphere protease cleavage assay, flow cytometry; AID 588497; in the data active = inhibition above about 35%, passing the limit was not always enough; inconclusive = no clear call, values can overlap the other calls; note: plate controls were buffer without enzyme for full effect and enzyme alone for no effect
BoNT-A LC inh2: BoNT A light chain protease inhibition. multiplex microsphere protease substrate cleavage, flow cytometry. inhibition, % at 10 µM. 0.17% of 360,000 active. AID 588499; note: plate controls were buffer without enzyme for full effect and enzyme alone for no effect
MazF activator: increases E. coli MazEF RNase cleavage of RNA | P0AE70 | FAM/BHQ RNA-DNA oligo cleavage fluorescence, 5 h | activation, % at 20 µM | 0.32% of 350,000 active | AID 504720; in the data active = activation above about 50%
Anthrax LF prot: blocks Bacillus anthracis lethal factor protease | P15917 | multiplex microsphere protease cleavage assay, LF | inhibition, % at 10 µM | 0.12% of 360,000 active; note: plate controls were buffer without enzyme for full effect and enzyme alone for no effect
Target sequence (P15917 whole entry, looked up): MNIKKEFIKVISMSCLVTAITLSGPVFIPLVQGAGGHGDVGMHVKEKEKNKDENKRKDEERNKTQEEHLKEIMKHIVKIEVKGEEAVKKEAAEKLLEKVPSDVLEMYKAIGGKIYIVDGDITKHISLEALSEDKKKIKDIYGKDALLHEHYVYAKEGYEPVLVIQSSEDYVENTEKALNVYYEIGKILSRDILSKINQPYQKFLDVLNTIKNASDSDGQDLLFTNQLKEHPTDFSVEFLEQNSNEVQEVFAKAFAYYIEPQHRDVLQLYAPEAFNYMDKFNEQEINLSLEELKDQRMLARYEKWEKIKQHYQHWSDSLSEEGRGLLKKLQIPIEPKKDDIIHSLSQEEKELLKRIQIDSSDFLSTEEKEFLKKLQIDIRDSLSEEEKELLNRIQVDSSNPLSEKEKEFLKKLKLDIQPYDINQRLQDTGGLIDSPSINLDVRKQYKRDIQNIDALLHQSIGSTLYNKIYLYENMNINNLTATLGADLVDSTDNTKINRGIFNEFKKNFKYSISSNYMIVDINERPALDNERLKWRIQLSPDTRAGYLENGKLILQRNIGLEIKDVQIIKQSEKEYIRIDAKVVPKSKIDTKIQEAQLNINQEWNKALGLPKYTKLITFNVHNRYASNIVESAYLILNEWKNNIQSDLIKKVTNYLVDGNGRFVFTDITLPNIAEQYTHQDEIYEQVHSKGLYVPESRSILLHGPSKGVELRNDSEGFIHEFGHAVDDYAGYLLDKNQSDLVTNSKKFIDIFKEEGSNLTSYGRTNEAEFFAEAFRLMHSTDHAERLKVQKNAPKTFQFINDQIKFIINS
The depositor's hits bear a star; ? = inconclusive; · = no result shown. Cut-off read from the data, not from the text of the source, unless noted: active = inhibition above about 30%; inconclusive = no clear call, values can overlap the other calls; inactive = below that.

SMILES	Autofluor counter	BoNT F protease	BoNT-A LC inh2	MazF activator	Anthrax LF prot
CSc1ccc(/C=N/NC(=O)c2cccs2)cc1	3499	45*	0	0	?
Cc1c(C=O)c2ccccn2c1C(=O)c1ccccc1	3245	4	0	5	-1
O=C(CN(CCc1ccccc1)C(=O)CN1C(=O)COc2ccccc21)NCc1ccco1	23028*	2	1	0	0
O=C(C1CCCN(S(=O)(=O)Cc2ccccc2)C1)N1CCC(Cc2ccccc2)CC1 (stereo not given)	21341*	4	4	-7	-2
O=C(c1ccc(Br)o1)N(Cc1ccccc1)c1ccccn1	19550*	6	?	6	-1
C#CCN(C[C@H]1[C@H](OC(=O)NC2CCCC2)[C@H](OC(=O)NC2CCCC2)C[C@@H](C(=O)OC)[C@H]1C(=O)OC)S(=O)(=O)c1ccc(C)cc1	3568	0	0	6	-6
CC(=NCCN1CCCCC1)c1c(O)n(-c2ccc(Cl)cc2)c(=O)[nH]c1=O	24548*	-5	-5	1	-4
Cc1ccccc1CSc1nnc(NC(=O)C2COc3ccccc3O2)s1 (stereo not given)	20631*	4	5	-3	-16
COc1ccc(C2CC(=O)CC(=O)C2n2cncn2)cc1 (stereo not given)	21795*	3	1	7	-2
CCCc1cc(=O)oc2cc(C)cc(OCc3nn[nH]n3)c12	3230	6	0	3	1
COc1ccc(-n2c(COc3ccc(Cl)cc3)nnc2SCc2ccc(C#N)cc2)cc1	7650	-3	-1	-2	-3
CN(C)C/C=C(/c1ccc(Br)cc1)c1cccnc1	5367	-6	0	6	2
COC(=O)CN1C(=O)C2(OCCCO2)c2cc(Br)ccc21	23376*	4	0	-4	0
COc1ccc2c(c1)CCc1c(C(=O)NCCCn3ccnc3)noc1-2	22596*	0	1	6	-2
O=S1(=O)CC(NCc2ccccc2)C(Nc2ccccc2)C1 (stereo not given)	9396	-19	?	10	-7
CCn1c(/C=C/c2ccccc2C)nc2ccccc2c1=O	4035	-1	0	-15	-10
CCc1nc2c(OCc3ccc(Cl)cc3Cl)cccn2c1N(C)C(=O)CC(C)C	2963	-2	0	·	-4
O=C(NCc1ccccc1Cl)C1CCCN1S(=O)(=O)c1ccccc1F (stereo not given)	4411	7	1	-39	-1
CN=C1SC(CC(=O)Nc2ccc(N3CCOCC3)cc2)C(=O)N1C (stereo not given)	25216*	-8	?	5	-1
CC(CN1CCOCC1)OC(=O)c1ccccc1 (stereo not given)	3519	?	?	-8	-4
O=C(NCCC1=CCCCC1)C(=O)NCc1ccccc1Cl	16906*	-5	?	5	1
CN(CCOc1ccc(Cl)cc1)c1ccc(S(=O)(=O)N2CCCCC2)cn1	24914*	-6	?	0	-4
CC(C)(C)NC(=S)N1CCC2CC1c1c(Cl)cccc12 (stereo not given)	3249	-5	0	4	-1
COc1ccc(O)c(CN2CCN(C/C=C/c3ccccc3)CC2)c1	24344*	-3	-1	-3	-1
N/C(=N\OC(=O)c1ccccc1Cl)c1ccccc1	22870*	0	?	-3	-2
SMILES	Autofluor counter	BoNT F protease	BoNT-A LC inh2	MazF activator	Anthrax LF prot
Cc1ccc(S(=O)(=O)N2CCC(C(=O)N3CCCCCCC3)CC2)cc1C	3185	-1	0	6	3
Cc1ccc(NC(=O)NC2CCN(CC(=O)Nc3nccs3)CC2)cc1	9828	0	-1	2	1
CCc1nc(Nc2ccccc2)c2oc3ccccc3c2n1	19756*	3	?	3	-2
Cc1ccc(S(=O)(=O)NCCOCCNS(=O)(=O)c2ccc(C)cc2)cc1	16362*	0	0	-1	2
CC1=NN(C(N)=S)C(=O)C1N=Nc1cccc(Cl)c1C (stereo not given)	4035	-30	-4	3	0
C(=C\c1ccccc1)/CSc1nnc(-c2ccccc2)n1Cc1ccco1	23193*	1	1	-9	-2
Cc1noc(C)c1C(=O)OCC(=O)c1ccc[nH]1	3747	3	1	3	-1
CC(=O)/C(N=Nc1cc(C)ccc1O)=C(\C)O	5043	-5	-1	105*	-5
Cc1sc2nc(SCC(=O)c3cccs3)n(Cc3ccco3)c(=O)c2c1C	22489*	-1	0	-3	0

High-throughput results (PubChem)
